The target of assay [1] is Transcription factor E2F1 (Homo sapiens) (UniProt Q01094). The experiment in a line: ATG_E2F_CIS: Attagene CIS-FACTORIAL HepG2 Assay for human E2F Transcription Factor 1 (AID 2282935). As to conditions: HepG2 Attagene cis-reporter, E2F reporter RNA transcripts; actives raise or lower the signal. Summed up:
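Total RNA from 24 h-treated, reporter-transfected HepG2 cells undergoes DNase I treatment, oligo(dT) reverse transcription, PCR and 6-FAM primer extension before capillary electrophoresis.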

A short description of assay [2]: ATG_E_Box_CIS: Attagene CIS-FACTORIAL HepG2 Assay for human Enhancer Box (E-box) (AID 2282936). As to conditions: HepG2 E-box cis-reporter transcription, actives raise or lower the signal. The method, boiled down: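 DMSO served as negative control and baseline for bidirectional fitting. Human hepatoma HepG2 cells, transiently transfected with cis-reporter constructs, were dosed 24 h; reporter mRNA read by RT-PCR and capillary electrophoresis.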

A short description of assay [3]: ATG_M_61_CIS: Attagene CIS-FACTORIAL HepG2 Assay for M61 Transcription Factor (Internal Marker) (AID 2282937). The note with it: HepG2 Attagene CIS-FACTORIAL M61 internal marker reporter; actives raise or lower the signal. Summed up: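 Readout is reporter mRNA by RT-PCR, fluorescent primer extension and capillary electrophoresis, with gain or loss fitted relative to DMSO. Transfected HepG2 cells carrying endogenous-TF-driven cis reporters were exposed to chemicals for 24 hours.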

A short description of assay [4]: ATG_EGR_CIS: Attagene CIS-FACTORIAL HepG2 Assay for human Early Growth Response 1 (EGR1) (AID 2282938). As to conditions: HepG2 Attagene CIS-FACTORIAL EGR reporter mRNA; actives raise or lower the signal. Summed up:
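After 24 h compound exposure, RNA from reporter-transfected HepG2 cells was reverse-transcribed, PCR-amplified, fluorescently labelled and resolved by capillary electrophoresis. EGR1 reporter transcript changes, up or down, were fitted against DMSO, reflecting endogenous transcription-factor activity.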

Assay [5] can be described thus: ATG_M_19_CIS: Attagene CIS-FACTORIAL HepG2 Assay for M19 Transcription Factor (Internal Marker) (AID 2282939). The note with it: HepG2 Attagene CIS-FACTORIAL M19 internal marker reporter; actives raise or lower the signal. The method, boiled down: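 Readout: fluorescent reporter-transcript fragments by capillary electrophoresis after RT-PCR. Human HepG2 liver cells carried transfected MRTU constructs reporting endogenous transcription-factor activity; exposure 24 h. Gain or loss of signal fitted relative to DMSO.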

The nature of assay [6]: ATG_ERE_CIS: Attagene CIS-FACTORIAL HepG2 Assay for Estrogen Response Element (ERE) (AID 2282940). As to conditions: HepG2 ERE cis-reporter, Attagene RNA transcript; actives raise or lower the signal. Summed up:
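Readout: reporter mRNA induction by RT-PCR, FAM-labelled primer extension, HpaI digestion and capillary electrophoresis, 24 h after dosing transfected HepG2 cells. Endogenous transcription factors act on cis-element-regulated reporters. Gain or loss fitted against DMSO.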

The nature of assay [7]: ATG_Ets_CIS: Attagene CIS-FACTORIAL HepG2 Assay for human Erythroblast Transformation Specific (ETS) (AID 2282941). As to conditions: HepG2 ETS cis-reporter transcription, actives raise or lower the signal. Summed up:
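HepG2 cells transfected with multiple cis-regulated reporter units measuring endogenous ETS-driven transcription, 24 h after dosing. Reporter mRNA quantified by RT-PCR with capillary electrophoresis; bidirectional fit relative to DMSO.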

Assay [8] addresses Hepatocyte nuclear factor 3-beta (Homo sapiens) (UniProt Q9Y261). The experiment in a line: ATG_FoxA2_CIS: Attagene CIS-FACTORIAL HepG2 Assay for human Forkhead box A2 (FOXA2) (AID 2282942). As to conditions: HepG2 cis-reporter transcription factor activity, 24 h; actives raise or lower the signal. Summed up:
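Endogenous transcription factor activity is captured via cis-element-driven reporter transcripts in transfected HepG2. Total RNA taken at 24 h post-dosing; labelled RT-PCR products resolved by capillary electrophoresis. Gain or loss fitted versus DMSO.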

A short description of assay [9]: ATG_FoxO_CIS: Attagene CIS-FACTORIAL HepG2 Assay for human Forkhead box O (FoxO) (AID 2282943). As to conditions: HepG2 Attagene cis-reporter, FoxO element, mRNA; actives raise or lower the signal. The method, boiled down: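 Endogenous transcription factor activity read from multiplexed cis-promoter reporter transcripts in transiently transfected HepG2, 24 h after dosing. Reporter RNA measured via RT-PCR plus capillary electrophoresis of FAM-labeled products; gain or loss relative to DMSO.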

Assay [10] is described as follows: ATG_GATA_CIS: Attagene CIS-FACTORIAL HepG2 Assay for human GATA Binding Protein (AID 2282944). As to conditions: HepG2 GATA cis-element reporter, Attagene multiplex mRNA; actives raise or lower the signal. The method, boiled down:
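Read-out: fluorescent reporter mRNA fragments resolved by capillary electrophoresis after RT-PCR. Human liver HepG2 cells carried transiently transfected cis-regulated reporter constructs; chemicals incubated 24 h; gain or loss of signal fitted relative to DMSO.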

Some structures have more than one record in an assay (separate samples or runs), and their calls can disagree. Calls of active or inactive are those of the source. How the source made its calls: active means hit-call score of the fitted dose curve at least 0.9, where 1 is the maximum; inactive means score below 0.9.

Sequence of Transcription factor E2F1 (Homo sapiens) (Q01094 whole entry, looked up): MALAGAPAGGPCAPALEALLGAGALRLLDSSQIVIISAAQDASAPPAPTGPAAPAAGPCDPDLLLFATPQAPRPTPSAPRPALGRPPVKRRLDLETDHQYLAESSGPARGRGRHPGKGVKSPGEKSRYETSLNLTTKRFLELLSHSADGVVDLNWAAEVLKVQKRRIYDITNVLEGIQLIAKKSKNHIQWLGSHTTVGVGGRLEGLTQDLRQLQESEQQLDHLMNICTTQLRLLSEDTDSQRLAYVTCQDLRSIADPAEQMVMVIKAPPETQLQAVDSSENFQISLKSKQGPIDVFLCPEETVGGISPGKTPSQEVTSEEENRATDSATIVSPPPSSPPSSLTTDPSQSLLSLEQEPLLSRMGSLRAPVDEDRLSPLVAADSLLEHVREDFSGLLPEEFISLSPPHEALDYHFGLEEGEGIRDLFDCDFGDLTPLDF
Sequence of Hepatocyte nuclear factor 3-beta (Homo sapiens) (Q9Y261 whole entry, looked up): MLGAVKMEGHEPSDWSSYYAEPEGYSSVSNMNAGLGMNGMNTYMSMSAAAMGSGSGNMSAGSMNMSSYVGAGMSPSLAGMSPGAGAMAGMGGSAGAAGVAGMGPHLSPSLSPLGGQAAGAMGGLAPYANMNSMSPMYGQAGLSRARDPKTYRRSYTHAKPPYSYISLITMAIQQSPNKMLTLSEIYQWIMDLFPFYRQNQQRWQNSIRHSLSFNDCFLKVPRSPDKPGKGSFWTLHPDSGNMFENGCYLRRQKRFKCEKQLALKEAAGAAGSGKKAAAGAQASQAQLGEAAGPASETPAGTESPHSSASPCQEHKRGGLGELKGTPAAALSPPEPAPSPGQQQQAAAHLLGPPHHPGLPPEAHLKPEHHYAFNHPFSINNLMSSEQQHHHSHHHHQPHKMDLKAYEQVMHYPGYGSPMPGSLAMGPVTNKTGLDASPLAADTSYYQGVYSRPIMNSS

With `CC(C)OC(=O)Nc1cccc(Cl)c1`, the outcome in assay [1], in assay [2], in [3], in assay [5], in assay [6] and in assay [7] was inactive. The result in [8], in assay [9] and in assay [10] was inactive. Moreover, the AC50 in assay [4] is 94.5 µM (active).
Regarding `O=C(O)C(F)(F)C(F)(F)C(F)(F)C(F)(F)C(F)(F)C(F)(F)C(F)(F)F`, the compound was classed as inactive in assay [1], in assay [2], in [3], in [4], in assay [5] and in assay [7]. The call in [8], in [9] and in assay [10] was inactive.
As to `N#Cc1c(Cl)c(Cl)c(Cl)c(C#N)c1Cl`, the call in assay [1], in [2], in assay [3], in assay [4], in assay [5] and in [6] was inactive. Besides, the outcome in assay [7], in assay [8], in [9] and in assay [10] was inactive.
Turning to `O=C1c2ccccc2C(=O)N1SC(Cl)(Cl)Cl`, the compound was called inactive in [1], in [2], in assay [3], in assay [4], in assay [5] and in assay [6]. Further, the compound was classed as inactive in assay [7], in assay [8], in assay [9] and in assay [10].
For the compound `CCCN(CCOc1c(Cl)cc(Cl)cc1Cl)C(=O)n1ccnc1`, the call in assay [1], in assay [2], in assay [3], in assay [4], in [5] and in assay [7] was inactive. Further, the compound was called inactive in assay [8], in assay [9] and in [10].
On to `O=S1OCC2C(CO1)C1(Cl)C(Cl)=C(Cl)C2(Cl)C1(Cl)Cl` (stereo not drawn), for which the compound was classed as inactive in assay [1], in assay [2], in assay [3], in assay [4], in [5] and in [7]. Further, the result in [8], in assay [9] and in assay [10] was inactive. Besides, the AC50 in assay [6] was 1.72 µM (active).
Consider `[2H]C1([2H])[n+]2ccccc2-c2cccc[n+]2C1([2H])[2H]`, for which the AC50 in [1] was 90.7 µM (active); in [2] it was 78.7 µM (active). The outcome in assay [3], in assay [4], in assay [5], in assay [6], in assay [7] and in [8] was inactive. Further, the outcome in [9] and in [10] was inactive.
Regarding `CNC(=O)CSP(=S)(OC)OC`, the call in assay [1], in [2], in assay [3], in assay [4], in assay [5] and in assay [6] was inactive. The call in [7], in assay [8], in assay [9] and in assay [10] was inactive.
In the case of `Cc1[nH]c(=O)n(C(C)(C)C)c(=O)c1Cl`, the compound was classed as inactive in assay [1], in [2], in assay [3], in assay [4], in [5] and in assay [6]. For the same compound, the compound was called inactive in assay [7], in [8], in [9] and in assay [10].
Take `CNC(=O)Oc1cccc(N=CN(C)C)c1`: the compound was classed as inactive in assay [1], in assay [2], in assay [3], in assay [4], in assay [5] and in assay [7]. In [8], the result was inactive. Besides, the AC50 in [6] is 91.4 µM (active); in [9], 70.8 µM (active); in [10], 33.6 µM (active).
`COP(=O)(OC)OC=C(Cl)Cl`: the call in assay [1], in assay [2], in [3], in assay [5], in assay [6] and in [7] was inactive. Moreover, the result in assay [8], in assay [9] and in assay [10] was inactive. Also, the AC50 in assay [4] is 14.4 µM (active).
Regarding `CC[C@H](C)[C@H]1O[C@]2(C=C[C@@H]1C)C[C@@H]1C[C@@H](C/C=C(\C)[C@@H](O[C@H]3C[C@H](OC)[C@@H](O[C@H]4C[C@H](OC)[C@@H](O)[C@H](C)O4)[C@H](C)O3)[C@@H](C)/C=C/C=C3\CO[C@@H]4[C@H](O)C(C)=C[C@@H](C(=O)O1)[C@]34O)O2` (tested in a mixture with another compound), the compound was called inactive in assay [1], in [2], in assay [3], in assay [4], in assay [5] and in assay [6]. Moreover, the compound was called inactive in assay [7], in assay [8], in assay [9] and in assay [10].
`CC(C)(C)C(O)C(Oc1ccc(Cl)cc1)n1cncn1` (stereo not drawn): the compound was called inactive in assay [1], in assay [2], in assay [3], in [4], in assay [5] and in [7]. The compound was classed as inactive in assay [8], in [9] and in assay [10]. For the same compound, the AC50 in assay [8] was 16.9 µM (active).
In the case of `CCCN(CCC)c1c([N+](=O)[O-])cc(C(F)(F)F)cc1[N+](=O)[O-]`, the compound was called inactive in assay [1], in assay [2], in assay [3], in assay [4], in [5] and in assay [6]. The compound was classed as inactive in assay [7], in assay [8], in assay [9] and in assay [10].

The record behind these values is PubChem BioAssay (EPA / NIEHS).
